Measured values from PubChem BioAssay AID1347076 (National Center for Advancing Translational Sciences (NCATS), 2019).
Among all 400,000 compounds or so, about 13,000 (3.2%) were called active. Roughly 18% stayed inconclusive and do not appear here. What follows is part of a selection rich in actives, with near analogues and random picks from the rest. A number with no mark means an inactive call. The call rests on the fitted dose curve; in most records, active means well fitted cell-killing curve with a large enough effect; inconclusive means small, poorly fitted or top-dose-only effect, or effect the other way; inactive means flat fitted curve, though single readings scatter.

Experiment: qHTS assay for MDR1-selective chemotherapeutics: Primary screen using the drug-selected MDR subline cells KB-V1; further: nearly all actives have a fitted effect of over 60% in size
Settings: KB-V1 MDR cells viability, CellTiter-Glo, 72 h; series mostly up to 46.1 µM; activity change, negative = cytotoxicity: at the top concentration
Outline: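 qHTS viability screen in drug-selected KB-V1 MDR cells: 72 h compound treatment at 37 degrees C, ATP luminescence end point.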
On the % scale 0 is the no-effect control and ±100 the full control effect; potency means the concentration at half of the fitted maximal effect.

| Structure (SMILES) | activity change, negative = cytotoxicity [%] | Potency |
| --- | --- | --- |
| COC(=O)N/N=C/c1cn(CCCOc2ccc(C)cc2)c2ccccc12 |  | 18.4 µM (active) |
| CCc1nc2ccc(C(=O)N3CCC(O)(Cc4ccccc4)CC3)cn2c1N(C)C(=O)Cc1ccccc1 | 19.7 |  |
| Fc1ccc2c(c1)C(c1cccnc1)=NNC(c1cccs1)=N2 |  | 11.6 µM (active) |
| CN(C1CCS(=O)(=O)C1)S(=O)(=O)c1ccc2ccccc2c1 (stereo not drawn) | -7.48 |  |
| CCOC(=O)CSc1nnc(-c2cccc(Br)c2)o1 | 17.9 |  |
| CN(c1ccccc1)S(=O)(=O)c1cc(C(=O)N2CCN(c3ncccn3)CC2)ccc1Cl |  | 2.91 µM (active) |
| N#CCSc1nc2c(c(=O)n1Cc1ccccc1)C1(CCCC1)Cc1ccccc1-2 | -15.3 |  |
| Cc1ccc(-c2nc(=N)sn2Cc2ccccc2)cc1 | -15.3 |  |
| Cc1ccn(CC(=O)N2N=C(C(F)F)CC2(O)C(F)F)n1 (stereo not drawn) | 13.8 |  |
| CCCn1c(=N)n(CC(=O)c2ccc(Cl)c(Cl)c2)c2ccccc21 | 0.789 |  |
| CCCC(=O)Nc1cc(OCC)c(NC(=O)NC2CCCCC2)cc1OCC | -2.62 |  |
| Cc1cccc(-c2nnc(SC(C)C(=O)Nc3ccccc3)n2C)c1 (stereo not drawn) | 0 |  |
| CC(=O)Nc1cncc(-c2ccccc2CO)n1 | 5.41 |  |
| CC(=O)NC(c1ccccc1)c1nc(-c2ccccc2C)cs1 (stereo not drawn) | 5.09 |  |
| CCNC(=O)CC1C(=O)N(c2ccc(F)cc2)C(=O)N1Cc1cccs1 (stereo not drawn) | 0 |  |
| OC[C@@H]1CN(Cc2ccc3c(c2)OCO3)C[C@H](n2cnc3c(NCc4ccco4)ncnc32)O1 | 0.266 |  |
| COc1ccc(CCNC(=O)c2cc3sccc3n2C)cc1OC |  | 20.6 µM (active) |
| CCn1cc(CN2CCC(C(=O)Nc3cccc(-c4cccc(Cl)c4)c3)CC2)cn1 | 12 |  |
| O=C(NCc1ccc(F)cc1F)[C@@H]1CCCN1C(=O)[C@@H]1CCCN1C(=O)c1cccc(Cl)c1 | -5.66 |  |
| COc1ccc(NS(=O)(=O)c2cc(C(=O)Nc3ccccc3C(=O)O)ccc2C)cc1 | 17 |  |
| CN(C)c1ccc(/C=C/c2sc3ccccc3[n+]2C)cc1 | 13.9 |  |
| CN(C)c1ccc(C=Nc2ccc(/C=C/c3ccnc4ccccc34)cc2)cc1 | -1.45 |  |
| S=c1[nH]c(=S)c2n[nH]nc2[nH]1 | -23.8 |  |
| CN(C(=O)CC(NC(=O)c1ccccc1)(c1ccccc1)c1ccccc1)c1ccccc1 |  | 10.3 µM (active) |
| O=C(NCc1cccnc1)c1cc(C2CCCN(C(=O)C3CCCCC3)C2)on1 (stereo not drawn) | 3.13 |  |
| COc1cccc(NC(=O)CN(C)C(=O)/C=C/c2cn(-c3ccccc3)nc2-c2cccs2)c1 | -25.7 |  |

| Structure (SMILES) | activity change, negative = cytotoxicity [%] | Potency |
| --- | --- | --- |
| CC(=O)c1c(N2CCN(c3ccc(F)cc3)CC2)nc(=S)n(-c2ccccc2)c1C | -5.35 |  |
| c1ccc(Cc2c(-c3ccco3)nc3c4ccccc4ccn23)cc1 | -25.8 |  |
| CCOC(=O)Cn1c(SC)nc2sc3c(c2c1=O)CC(C)(C)OC3 | 0 |  |
| CN(C)CCCN(C(=O)c1ccc(S(=O)(=O)N2CCCCCC2)cc1)c1nc2cc3c(cc2s1)OCCO3 | -18.9 |  |
| COc1ccc(-c2ccc(=O)n(CC(=O)Nc3ccc(Br)cc3F)n2)cc1 | 5.96 |  |
| COc1cccc(OCC(=O)NCCS(=O)(=O)N2CCN(c3ccccc3)CC2)c1 | -0.223 |  |
| O=C(Nc1ccc(Br)cc1)c1ccc(Br)c(S(=O)(=O)NCc2ccccc2)c1 |  | 13 µM (active) |
| O=C(COc1ccc(Br)cc1F)NC1CCN(Cc2ccccc2)CC1 | -5.46 |  |
| Nc1cc(=O)c2[nH]cnc2[nH]1 | 11.3 |  |
| CCCCNC(=O)C[C@@H]1C[C@@]2(C(=O)OCC)CCC=C2N(Cc2ccco2)C1=O | 18.7 |  |
| CCCCCc1c(-c2cccc(Br)c2)ncn1CCc1ccccc1OC |  | 11.6 µM (active) |
| Cc1ccc(C(C)C)cc1OCCN1CCCC1 | 2.61 |  |
| COc1ccccc1N1CCN(C2C(=O)c3ccccc3N2C(C)=O)CC1 (stereo not drawn) | 1.8 |  |
| CCOC(=O)c1cnc(SCC(=O)Nc2ccccc2C(=O)OC)nc1N |  | 2.59 µM (active) |
| Cc1cc(C(=O)CSc2nc(N)cc(=O)[nH]2)c(C)n1Cc1ccco1 | -15.7 |  |
| O=S1(=O)C[C@@H](N2CCN(CCO)CC2)[C@H](COCc2ccccc2)N1 | -9.39 |  |
| N#Cc1ccc(C(=O)Nc2nc(-c3cccs3)c(C(=O)C(F)(F)F)s2)cc1 |  | 13 µM (active) |
| CCOc1ccc(NC(=O)c2ccccc2NS(C)(=O)=O)cc1 | -0.444 |  |
| Cc1cccc2cc(CN(C(=O)c3cccs3)c3ccccc3)c(=O)[nH]c12 |  | 23.1 µM (active) |
| CCOc1ccc(CNC(=O)c2ccc3nc(CC)c(CC)nc3c2)cc1OC | 7.1 |  |
| CCn1c(NCCc2ccc(OC)c(OC)c2)nc2c1c(=O)n(C)c(=O)n2C |  | 4.61 µM (active) |
| CCc1oc(-c2ccc(OC)cc2)c(C(=O)OCCCCCO)c1C(C)OCCO (stereo not drawn) | 2.82 |  |
| CN(C)CCCN(C(=O)c1ccc(S(=O)(=O)N2CCCCCC2)cc1)c1nc2ccc(Br)cc2s1 |  | 23.1 µM (active) |
| CC(C)n1ncc2c(C(=O)NCc3ccccc3CN(C)C)cc(C3CC3)nc21 | 28.4 |  |
| O=S1(=O)CC(N2CCN(c3ccccn3)CC2)CN1Cc1ccc(F)cc1 (stereo not drawn) | -24.7 |  |
| CC(C)(C)NC(=O)C(CCc1ccccc1)n1c(=O)c(-c2ccccc2)nc2ccccc21 (stereo not drawn) | -14 |  |

| Structure (SMILES) | activity change, negative = cytotoxicity [%] | Potency |
| --- | --- | --- |
| Cc1c(Cl)cccc1NC(=O)C1CCCN(C(=O)c2cnn(-c3ccccc3)c2-n2cccc2)C1 (stereo not drawn) | 14.6 |  |
| O=C(NC1CCCCCC1)c1cccnc1Sc1ccc(Cl)cc1 | 2.94 |  |
| Cc1ccc(N2CC(c3nnc(Cc4ccccc4Cl)o3)CC2=O)cc1 (stereo not drawn) | 2.41 |  |
| O=C(Nc1cc(S(=O)(=O)Nc2ccc(Cl)cc2)ccc1O)c1ccc(F)cc1F |  | 23.1 µM (active) |
| CC(=O)Cn1cnc2c(cnn2-c2ccccc2)c1=O |  | inactive |
| COc1ccc(CCNC(=S)N2CCN(S(=O)(=O)c3ccc(Cl)cc3)CC2)cc1 | 4.6 |  |
| CCC(c1nnnn1Cc1ccccc1)N(Cc1cc2cc(OC)ccc2[nH]c1=O)CC1CCCO1 (stereo not drawn) | -4.04 |  |
| CCCNC(=O)C1(C)CCN(Cc2csc(-c3ccc(Cl)cc3)n2)C1 (stereo not drawn) | 1.9 |  |
| Cc1ccccc1CN1CCN(C(=O)c2cccc(F)c2)CC1 | -5.87 |  |
| COc1ccc(-c2noc(CSc3nnc(-c4ccccc4)n3-c3ccc(F)cc3)n2)c(OC)c1 | -23.8 |  |
| CC(Nc1nc(C(F)(F)F)nc2ccccc12)c1cccs1 (stereo not drawn) | -18.5 |  |
| CC1Cc2ccccc2N1C(=O)CSc1nnc(C2CC2)n1C (stereo not drawn) | -27 |  |
| CCCC1=Nc2cc(C(=O)NCc3ccco3)ccc2Sc2ccccc21 |  | 4.11 µM (active) |
| CCOC(=O)N1CCN(C(c2cccnc2)c2ccc3cccnc3c2O)CC1 (stereo not drawn) |  | 16.4 µM (active) |
| CCN(CC)c1ccc(/C=C/c2c(C)cnc3ccc(C)cc23)cc1 | -20.4 |  |
| COc1ccc(NC(=O)N2CCCC(C(=O)Nc3ccccc3OC)C2)cc1 (stereo not drawn) | 3.84 |  |
| COc1ccc(S(=O)(=O)N/N=C\c2ccc(OC)c(COc3ccc(C)cc3[N+](=O)[O-])c2)cc1 | -2.85 |  |
| CC(C)n1ncc2c(C(=O)Nc3ccc(CC#N)cc3)cc(C3CC3)nc21 | -15.1 |  |
| OC(c1ccccc1)c1nc(-c2cnc3ccccc3c2)cs1 (stereo not drawn) |  | 16.4 µM (active) |
| O=S1(=O)CC(N2CCN(CCO)CC2)CN1C1CCCC1 (stereo not drawn) | -0.341 |  |
| Cc1ccc(C=O)c([B-](F)(F)F)c1 | -1.5 |  |
| CCc1ccc(OC2(C)CCN(CCOc3ccc(C)cc3)C2)cc1 (stereo not drawn) | -11.1 |  |
| CCCn1c(NCc2ccccc2F)nc2ccccc21 | -3.96 |  |
| COc1ccc(OC)c(C(=O)NC2CCCc3c2cnn3-c2cc(C)cc(C)c2)c1 (stereo not drawn) | 1.4 |  |
| Cc1cc(C)c2c(=O)n3c(nc2c1)C(CC(C)C)NC(=O)c1cc2ccccc2cc1-3 (stereo not drawn) | -6.74 |  |
| O=C(CC1CCCCC1)NCc1ccccc1 | -3.84 |  |

| Structure (SMILES) | activity change, negative = cytotoxicity [%] | Potency |
| --- | --- | --- |
| Cc1ccc(CNC(=O)c2c(-c3ccccc3)noc2C)cc1 | 6.43 |  |
| Cc1cccc2nc(CSc3nc4[nH]ncc4c(=O)n3-c3cccc(Cl)c3)cc(=O)n12 |  | 23.1 µM (active) |
| COc1cc(NC(=O)C2=CC(c3ccc(C)cc3)=NS(=O)(=O)N2C)cc(OC)c1OC | 8 |  |
| CC(=O)Nc1cccc(-c2csc(Nc3cccc(C)n3)n2)c1 |  | 20.6 µM (active) |
| CN1CCN(C(=O)c2ccc(-c3cc4nc(NCc5cccnc5)n(C)c(=O)c4s3)cc2)CC1 | -13.5 |  |
| COc1ccc(C(=O)NC2CC(C)(C)Cc3c2cnn3-c2ccccc2)c(OC)c1 (stereo not drawn) | -23.7 |  |
| CC(C)Cn1c(N)c(C(=O)NCc2cccs2)c2nc3ccccc3nc21 |  | 10.3 µM (active) |
| O=C(CN1CCN(c2ccc(F)cc2)CC1)Nc1ccccc1 | -0.53 |  |
| Cc1ccc(Nc2c3c(nc4ccccc24)CCC3)cc1 |  | 5.8 µM (active) |
| O=C(NC1CCCC1)C(c1ccc(Cl)cc1)N(C(=O)c1csnn1)C1CC1 (stereo not drawn) | -1.08 |  |
| O=C(NCc1ccccc1)C(c1ccc(F)cc1)N1CCN(C(=O)C2CCCO2)CC1 (stereo not drawn) | -9.25 |  |
| COc1ccc(-c2c(C#N)cnc(C)c2C)c(O)c1OC | 12 |  |
| CCc1ccc(-c2cc(C(=O)NN3CCN(C)CC3)c3ccccc3n2)cc1 | 9.05 |  |
| CCC(=O)Nc1sc(C(=O)Nc2ccccc2)c(C)c1C(=O)OC | -14.2 |  |
| Cc1ccc(NC(=O)c2cc3cc(C)ccc3n2C)cc1 | 0 |  |
| CN(C)c1nc(N)nc(CSc2ccccn2)n1 | -15 |  |
| CC(C)c1cc(C(=O)NC2CCCCCC2)c2ccccc2n1 | -27.2 |  |
| C[C@@H]1CN([C@@H](C)CO)C(=O)CCCn2nncc2CO[C@H]1CN(C)C(=O)Nc1ccc(C(F)(F)F)cc1 | -3.62 |  |
| CCc1nc2cccnc2n1-c1ccc(CC(=O)Nc2c(C)cccc2C)cc1 | 7.03 |  |
| CCCCNS(=O)(=O)CCNCc1ccccc1OC | -3.58 |  |
| Cc1ccc(-c2ccc(C3=CC(=O)CC(C)(C)C3=O)cc2)cc1 | -4.78 |  |
| O=C(OC/C=C/CSc1nnc(-c2cccc3ccccc23)o1)c1ccc(F)cc1 | -4.97 |  |
| CCOC(=O)c1c(-c2ccc(OC)cc2)oc2ccc(OCc3ccc(C(=O)OC)cc3)cc12 | 1.92 |  |
| CCCCCc1c(-c2ccc(OC)c(OC)c2)ncn1CCc1ccccc1OC |  | 14.6 µM (active) |
| CC(Sc1nnc2c(n1)C1CCC2(C)C1(C)C)C(=O)Nc1ccccc1 (stereo not drawn) |  | 20.6 µM (active) |
